In PubChem BioAssay AID1159580 (chemical genetic matrix, 2015):
Screen size: about 5,500 compounds; about 2,000 (36%) were called active. About 18% were inconclusive and are not listed. No stated cut-off is given here; in the data, active means normalized growth mostly below about 0.91 (no sharp cut-off); inconclusive means no clear call, values can overlap the other calls; inactive means mostly above about 0.92. This is one part of the list.

Assay: chemical genetic growth profiling, strain panel (AID 1159580);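 further: tested at 20 µM; growth read once vehicle control cultures reached saturation at 30 °C; 1 = growth at the plate median or of vehicle wells; lower values mean less growth of the strain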
Settings: S. cerevisiae deletion strains, growth OD

Measured: normalized growth

COc1cc(CC(C)N)c(OC)cc1I (configuration not stated)
inactive: locus YAL040C, strain CLN3, hits give low values 0.975 | locus YCL061C, strain MRC1 (second series), hits give low values 1 | locus YDR363W, strain ESC2, hits give low values 1.04 | locus YER002W, strain NOP16, hits give low values 1.03 | locus YJR075W, strain HOC1, hits give low values 1.01 | locus YMR307W, strain GAS1, hits give low values 0.996 | locus YNL175C, strain NOP13, hits give low values 0.995 | locus YNL197C, strain WHI3, hits give low values 1.02 | locus YNL224C, strain SQS1, hits give low values 0.997 | locus YNL322C, strain KRE1, hits give low values 1 | locus YOR083W, strain WHI5 (second series), hits give low values 0.984 | locus YPL055C, strain LGE1, hits give low values 1.03 | locus YPL241C, strain CIN2, hits give low values 0.991

CC1=CC(=O)c2c(O)cccc2C1=O
active: locus YAL021C, strain ccr4, hits give low values 0.0614 | locus YAL026C, strain drs2, hits give low values 0.0573 | locus YAL030W, strain snc1, hits give low values 0.0538 | locus YBL061C, strain skt5, hits give low values 0.0578 | locus YBR009C, strain hhf1, hits give low values 0.0566 | locus YBR023C, strain chs3, hits give low values 0.0593 | locus YBR171W, strain sec66, hits give low values 0.0747 | locus YBR231C, strain swc5, hits give low values 0.0608 | locus YBR279W, strain paf1, hits give low values 0.0613 | locus YCL011C, strain gbp2, hits give low values 0.053 | locus YCL016C, strain dcc1, hits give low values 0.0629 | locus YCL069W, strain vba3, hits give low values 0.058 | locus YCR088W, strain abp1, hits give low values 0.0593 | locus YDL005C, strain med2, hits give low values 0.0698 | locus YDL040C, strain nat1, hits give low values 0.073 | locus YDR001C, strain nth1, hits give low values 0.0551 | locus YDR069C, strain doa4, hits give low values 0.0589 | locus YDR137W, strain rgp1, hits give low values 0.103 | locus YDR159W, strain sac3, hits give low values 0.139 | locus YDR195W, strain ref2 0.132 | locus YDR297W, strain sur2, hits give low values 0.0527 | locus YDR334W, strain swr1, hits give low values 0.063 | locus YDR335W, strain msn5, hits give low values 0.0594 | locus YDR392W, strain spt3, hits give low values 0.0748 | locus YEL003W, strain gim4, hits give low values 0.0513 | locus YEL037C, strain rad23, hits give low values 0.0601 | locus YEL061C, strain CIN8 (second series), hits give low values 0.0564 | locus YER015W, strain faa2, hits give low values 0.0571 | locus YER016W, strain bim1, hits give low values 0.0586 | locus YER111C, strain swi4, hits give low values 0.71 | locus YER155C, strain BEM2 (second series), hits give low values 0.0832 | locus YFR010W, strain ubp6, hits give low values 0.0636 | locus YGL167C, strain pmr1, hits give low values 0.071 | locus YGL173C, strain kem1, hits give low values 0.0648 | locus YGL227W, strain vid30, hits give low values 0.0587 | locus YGL240W, strain doc1, hits give low values 0.0736 | locus YGL253W, strain hxk2, hits give low values 0.0519 | locus YHR013C, strain ard1, hits give low values 0.101 | locus YHR027C, strain rpn1, hits give low values 0.0589 | locus YHR030C, strain SLT2, hits give low values 0.108 | locus YHR079C, strain IRE1, hits give low values 0.123 | locus YHR142W, strain chs7, hits give low values 0.0661 | locus YJL092W, strain hpr5, hits give low values 0.061 | locus YJL095W, strain BCK1 (second series), hits give low values 0.0545 | locus YJL095W, strain BCK1, hits give low values 0.133 | locus YJL115W, strain asf1, hits give low values 0.0773 | locus YJL129C, strain trk1, hits give low values 0.653 | locus YJL154C, strain vps35, hits give low values 0.0541 | locus YJL164C, strain tpk1, hits give low values 0.0572 | locus YJL166W, strain qcr8, hits give low values 0.0557 | locus YJL187C, strain SWE1, hits give low values 0.0545 | locus YJR066W, strain TOR1, hits give low values 0.00113 | locus YKL160W, strain elf1, hits give low values 0.0646 | locus YKR026C, strain gcn3, hits give low values 0.0585 | locus YKR091W, strain srl3, hits give low values 0.0562 | locus YLL001W, strain dnm1, hits give low values 0.0574 | locus YLL026W, hits give low values 0.0541 | locus YLL041C, strain sdh2, hits give low values 0.0519 | locus YLR027C, strain aat2, hits give low values 0.0528 | locus YLR113W, strain HOG1, hits give low values 0.191 | locus YLR221C, strain rsa3, hits give low values 0.054 | locus YLR258W, strain gsy2, hits give low values 0.056 | locus YLR262C, strain YPT6 (second series), hits give low values 0.0717 | locus YLR320W, strain mms22, hits give low values 0.0755 | locus YLR342W, strain FKS1, hits give low values 0.0621 | locus YLR357W, strain rsc2, hits give low values 0.113 | locus YLR370C, strain arc18, hits give low values 0.0568 | locus YLR384C, strain iki3, hits give low values 0.0609 | locus YML120C, strain ndi1, hits give low values 0.0584 | locus YMR058W, strain fet3, hits give low values 0.0576 | locus YMR125W, strain sto1, hits give low values 0.0728 | locus YMR129W, hits give low values 0.0547 | locus YMR205C, strain PFK2, hits give low values 0.0815 | locus YMR231W, strain pep5, hits give low values 0.0627 | locus YNL071W, strain lat1, hits give low values 0.0579 | locus YNL183C, strain NPR1, hits give low values 0.000686 | locus YNL209W, strain ssb2, hits give low values 0.0563 | locus YNL248C, strain rpa49, hits give low values 0.0708 | locus YNL322C, strain KRE1 (second series), hits give low values 0.062 | locus YNR049C, strain mso1, hits give low values 0.0527 | locus YOR001W, strain rrp6, hits give low values 0.065 | locus YOR070C, strain gyp1, hits give low values 0.0567 | locus YOR080W, strain dia2, hits give low values 0.1 | locus YOR083W, strain WHI5, hits give low values 0.0584 | locus YOR106W, strain vam3, hits give low values 0.0629 | locus YOR231W, strain MKK1, hits give low values 0.115 | locus YOR265W, strain rbl2, hits give low values 0.0542 | locus YOR270C, strain vph1, hits give low values 0.0962 | locus YPL051W, strain arl3, hits give low values 0.0583 | locus YPL078C, strain atp4, hits give low values 0.163 | locus YPL106C, strain sse1, hits give low values 0.0924 | locus YPL240C, strain hsp82, hits give low values 0.0548 | locus YPL256C, strain CLN2, hits give low values 0.128
inactive: locus YOR290C, strain snf2, hits give low values 0.906
